According to PubChem BioAssay (NCATS):
Inconclusive results are not listed. A call without a number means that no potency is given here. Active and inactive are the calls of the source. Unless noted, calls come from the whole dose curve. Peptide text beside a SMILES is read from it.

System: not listed separately
Test: qHTS for Inhibitors of the Functional Ribonucleoprotein Complex (vRNP) of Lymphocytic Choriomeningitis Arenaviruses (LCMV): Viability assay - alamar blue signal for LCMV Primary Screen (AID 1347085; calls by dose curve; tested in HEK293 reporter line; note: nearly all actives have a fitted effect of over 80% in size)
Details: alamar blue viability counter-screen, LCMV vRNP screen cells; series mostly up to 57.5 µM
Potency is the fitted concentration of half-maximal effect.

| Compound | Potency |
| --- | --- |
| CN1C(CSCC(F)(F)F)Nc2cc(Cl)c(S(N)(=O)=O)cc2S1(=O)=O (stereo not drawn) | inactive |
| CCN[C@H]1CN(CCCOC)S(=O)(=O)c2sc(S(N)(=O)=O)cc21 | inactive |
| CC(=O)Nc1ccc(CC(=O)O)cc1 | inactive |
| C/C=C/C=N/NC(=O)c1ccncc1 | inactive |
| Cc1ccc(C(=O)C(C)CN2CCCCC2)cc1 (stereo not drawn) | inactive |
| Cc1cc(C)c(NC(=O)CN(CC(=O)O)CC(=O)O)c(C)c1Br | inactive |
| OC[C@H]1O[C@@H](Oc2ccc(O)cc2)[C@H](O)[C@@H](O)[C@@H]1O | inactive |
| CCN1CCCC1CNC(=O)c1cc(S(=O)(=O)CC)c(N)cc1OC (stereo not drawn) | inactive |
| FC1(F)C(F)(F)C(F)(F)C2(F)C(F)(F)C(F)(F)C(F)(F)C(F)(F)C2(F)C1(F)F (stereo not drawn) | inactive |
| O=C(c1ccco1)N1CCNCC1 | inactive |
| Cc1cc(=O)oc2cc(O[C@@H]3SC[C@@H](O)[C@H](O)[C@H]3O)ccc12 | inactive |
| C=CCN1CCc2nc(N)sc2CC1 | inactive |
| O=C1CC[C@H](C(=O)N2CCCCC2)N1 | inactive |
| N[C@@H](Cc1cc(I)c(Oc2ccc(O)c(I)c2)c(I)c1)C(=O)O | inactive |
| CCCCCCCCCCCCCCCCCCN(C)C | inactive |
| CC(C(=O)O)c1ccc2c(c1)[nH]c1ccc(Cl)cc12 (stereo not drawn) | inactive |
| Nc1nc(N)nc(-c2cc(Cl)ccc2Cl)n1 | inactive |
| COc1cccc2c1C(=O)c1c(O)c3c(c(O)c1C2=O)C[C@@](O)(C(C)=O)C[C@H]3O[C@H]1C[C@H](N)[C@H](O)[C@H](C)O1 | 153 nM (active) |
| CCN(CC)CCNC(=O)COc1ccc(OC)cc1 | inactive |
| O=C(O)CCCCCCCC(=O)O | inactive |

| Compound | Potency |
| --- | --- |
| CC(C)=CCC1C(=O)N(c2ccccc2)N(c2ccccc2)C1=O | inactive |
| CS(=O)(=O)c1ccc([C@@H](O)[C@@H](CF)NC(=O)C(Cl)Cl)cc1 | inactive |
| CC(C)(C)c1cc(C=O)cc(C(C)(C)C)c1O | inactive |
| COc1ccc(CCN(C)CCCN2CCc3cc(OC)c(OC)cc3CC2=O)cc1OC | inactive |
| CN1CCN(N)CC1 | inactive |
| O=P(O)(O)C(O)(Cn1ccnc1)P(=O)(O)O | inactive |
| CC(=O)N[C@@H](CC(C)C)C(=O)O | inactive |
| O=C(O)CN1C(=O)c2cccc3cccc(c23)C1=O | inactive |
| Cc1cc(O)cc2c1O[C@](C)(CCC[C@H](C)CCC[C@H](C)CCCC(C)C)CC2 | inactive |
| O=C(N/N=C/c1ccccc1O)c1ccncc1 | inactive |
| C[C@]12CCC(=O)C=C1CC[C@H]1[C@@H]3CC[C@](O)(C(=O)CO)[C@@]3(C)C[C@H](O)[C@@]12F | inactive |
| CCNC(=O)[C@@H]1CCCN1C(=O)[C@H](CCCN=C(N)N)NC(=O)[C@H](CC(C)C)NC(=O)CNC(=O)[C@H](Cc1ccc(O)cc1)NC(=O)[C@H](CO)NC(=O)[C@H](Cc1c[nH]c2ccccc12)NC(=O)[C@H](Cc1cnc[nH]1)NC(=O)[C@@H]1CCC(=O)N1 (HELM PEPTIDE1{[Glp].H.W.S.Y.G.L.R.P.[CCN[*:1]]}$$$$V2.0) | inactive |
| CC(CCc1ccccc1)NCC(O)c1ccc(O)c(C(N)=O)c1 (stereo not drawn) | inactive |
| COc1ccc(Cc2cnc(N)nc2N)cc1OC | inactive |
| Cc1cc(C)nc(NS(=O)(=O)c2ccc(N)cc2)n1 | inactive |
| CC(=O)Oc1cccc2c1C(=O)c1c(OC(C)=O)cc(C(=O)O)cc1C2=O | inactive |
| O=C(O)CCCC[P+](c1ccccc1)(c1ccccc1)c1ccccc1 | inactive |
| CC(=O)OCC1=C(C(=O)O)N2C(=O)[C@@H](NC(=O)Cc3cccs3)[C@H]2SC1 | inactive |
| CCN1CCC[C@H]1CNC(=O)c1c(OC)ccc(Br)c1OC | inactive |

Biological target: Nucleoprotein (Lymphocytic choriomeningitis virus (strain Armstrong)) (UniProt P09992)
Test: qHTS for Inhibitors of the Functional Ribonucleoprotein Complex (vRNP) of Lymphocytic Choriomeningitis Arenaviruses (LCMV): LCMV Primary Screen - GLuc reporter signal (AID 1347086); note: nearly all actives have a fitted effect of over 70% in size
Details: LCMV minigenome vRNP cell assay, Gaussia luciferase reporter; series mostly up to 57.5 µM

Sequence of Nucleoprotein (Lymphocytic choriomeningitis virus (strain Armstrong)) (P09992 whole entry, looked up): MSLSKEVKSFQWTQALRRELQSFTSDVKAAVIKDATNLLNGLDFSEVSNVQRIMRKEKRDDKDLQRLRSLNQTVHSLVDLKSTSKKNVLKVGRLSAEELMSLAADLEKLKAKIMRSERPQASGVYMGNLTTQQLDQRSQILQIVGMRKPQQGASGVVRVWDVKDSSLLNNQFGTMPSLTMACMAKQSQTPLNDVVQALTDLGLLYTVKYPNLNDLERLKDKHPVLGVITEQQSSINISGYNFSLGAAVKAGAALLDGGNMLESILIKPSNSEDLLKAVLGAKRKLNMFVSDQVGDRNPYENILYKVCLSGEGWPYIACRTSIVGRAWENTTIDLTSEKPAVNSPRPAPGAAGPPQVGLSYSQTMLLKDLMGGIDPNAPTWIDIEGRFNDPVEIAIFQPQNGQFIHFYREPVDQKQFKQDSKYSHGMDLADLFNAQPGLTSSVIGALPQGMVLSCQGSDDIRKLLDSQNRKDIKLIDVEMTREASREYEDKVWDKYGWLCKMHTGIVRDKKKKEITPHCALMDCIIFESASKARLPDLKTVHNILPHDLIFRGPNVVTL

| Compound | Potency |
| --- | --- |
| CN1C(CSCC(F)(F)F)Nc2cc(Cl)c(S(N)(=O)=O)cc2S1(=O)=O (stereo not drawn) | inactive |
| CCN[C@H]1CN(CCCOC)S(=O)(=O)c2sc(S(N)(=O)=O)cc21 | inactive |
| CC(=O)Nc1ccc(CC(=O)O)cc1 | inactive |
| C/C=C/C=N/NC(=O)c1ccncc1 | inactive |
| Cc1ccc(C(=O)C(C)CN2CCCCC2)cc1 (stereo not drawn) | inactive |
| Cc1cc(C)c(NC(=O)CN(CC(=O)O)CC(=O)O)c(C)c1Br | inactive |
| OC[C@H]1O[C@@H](Oc2ccc(O)cc2)[C@H](O)[C@@H](O)[C@@H]1O | inactive |
| CCN1CCCC1CNC(=O)c1cc(S(=O)(=O)CC)c(N)cc1OC (stereo not drawn) | inactive |
| FC1(F)C(F)(F)C(F)(F)C2(F)C(F)(F)C(F)(F)C(F)(F)C(F)(F)C2(F)C1(F)F (stereo not drawn) | inactive |
| O=C(c1ccco1)N1CCNCC1 | inactive |
| Cc1cc(=O)oc2cc(O[C@@H]3SC[C@@H](O)[C@H](O)[C@H]3O)ccc12 | inactive |
| C=CCN1CCc2nc(N)sc2CC1 | inactive |
| O=C1CC[C@H](C(=O)N2CCCCC2)N1 | inactive |
| N[C@@H](Cc1cc(I)c(Oc2ccc(O)c(I)c2)c(I)c1)C(=O)O | inactive |
| CCCCCCCCCCCCCCCCCCN(C)C | inactive |
| CC(C(=O)O)c1ccc2c(c1)[nH]c1ccc(Cl)cc12 (stereo not drawn) | inactive |
| Nc1nc(N)nc(-c2cc(Cl)ccc2Cl)n1 | inactive |
| COc1cccc2c1C(=O)c1c(O)c3c(c(O)c1C2=O)C[C@@](O)(C(C)=O)C[C@H]3O[C@H]1C[C@H](N)[C@H](O)[C@H](C)O1 | 273 nM (active) |
| CCN(CC)CCNC(=O)COc1ccc(OC)cc1 | inactive |
| O=C(O)CCCCCCCC(=O)O | inactive |

| Compound | Potency |
| --- | --- |
| CC(C)=CCC1C(=O)N(c2ccccc2)N(c2ccccc2)C1=O | inactive |
| CS(=O)(=O)c1ccc([C@@H](O)[C@@H](CF)NC(=O)C(Cl)Cl)cc1 | inactive |
| CC(C)(C)c1cc(C=O)cc(C(C)(C)C)c1O | inactive |
| COc1ccc(CCN(C)CCCN2CCc3cc(OC)c(OC)cc3CC2=O)cc1OC | inactive |
| CN1CCN(N)CC1 | inactive |
| O=P(O)(O)C(O)(Cn1ccnc1)P(=O)(O)O | inactive |
| CC(=O)N[C@@H](CC(C)C)C(=O)O | inactive |
| O=C(O)CN1C(=O)c2cccc3cccc(c23)C1=O | inactive |
| Cc1cc(O)cc2c1O[C@](C)(CCC[C@H](C)CCC[C@H](C)CCCC(C)C)CC2 | inactive |
| O=C(N/N=C/c1ccccc1O)c1ccncc1 | inactive |
| C[C@]12CCC(=O)C=C1CC[C@H]1[C@@H]3CC[C@](O)(C(=O)CO)[C@@]3(C)C[C@H](O)[C@@]12F | inactive |
| CCNC(=O)[C@@H]1CCCN1C(=O)[C@H](CCCN=C(N)N)NC(=O)[C@H](CC(C)C)NC(=O)CNC(=O)[C@H](Cc1ccc(O)cc1)NC(=O)[C@H](CO)NC(=O)[C@H](Cc1c[nH]c2ccccc12)NC(=O)[C@H](Cc1cnc[nH]1)NC(=O)[C@@H]1CCC(=O)N1 (HELM PEPTIDE1{[Glp].H.W.S.Y.G.L.R.P.[CCN[*:1]]}$$$$V2.0) | inactive |
| CC(CCc1ccccc1)NCC(O)c1ccc(O)c(C(N)=O)c1 (stereo not drawn) | inactive |
| COc1ccc(Cc2cnc(N)nc2N)cc1OC | inactive |
| Cc1cc(C)nc(NS(=O)(=O)c2ccc(N)cc2)n1 | inactive |
| CC(=O)Oc1cccc2c1C(=O)c1c(OC(C)=O)cc(C(=O)O)cc1C2=O | inactive |
| O=C(O)CCCC[P+](c1ccccc1)(c1ccccc1)c1ccccc1 | inactive |
| CC(=O)OCC1=C(C(=O)O)N2C(=O)[C@@H](NC(=O)Cc3cccs3)[C@H]2SC1 | inactive |
| CCN1CCC[C@H]1CNC(=O)c1c(OC)ccc(Br)c1OC | inactive |
